From PubChem BioAssay (Tox21)
Results filed as inconclusive are left out. A call without a number means that no potency is given here. Active and inactive are the calls of the source. Unless noted, the call rests on the fitted dose curve; in most records, active means well fitted curve in the direction sought with a large enough effect in the repeat runs; inconclusive means weak or mixed curves; inactive means no such curve, though single readings can be large; an effect the other way counts as inactive or inconclusive.

How the values were obtained:
[1] = target: Aryl hydrocarbon receptor (Homo sapiens) (UniProt P35869); assay: qHTS assay to identify small molecule that activate the aryl hydrocarbon receptor (AhR) signaling pathway (AID 743085);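 further: HG2L7.5c1 human HepG2 liver cells with stably integrated DRE-driven firefly reporter; series mostly up to about 70 µM; nearly all actives have a fitted effect of over 15% in size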
Aryl hydrocarbon receptor (Homo sapiens), sequence (P35869 whole entry, looked up): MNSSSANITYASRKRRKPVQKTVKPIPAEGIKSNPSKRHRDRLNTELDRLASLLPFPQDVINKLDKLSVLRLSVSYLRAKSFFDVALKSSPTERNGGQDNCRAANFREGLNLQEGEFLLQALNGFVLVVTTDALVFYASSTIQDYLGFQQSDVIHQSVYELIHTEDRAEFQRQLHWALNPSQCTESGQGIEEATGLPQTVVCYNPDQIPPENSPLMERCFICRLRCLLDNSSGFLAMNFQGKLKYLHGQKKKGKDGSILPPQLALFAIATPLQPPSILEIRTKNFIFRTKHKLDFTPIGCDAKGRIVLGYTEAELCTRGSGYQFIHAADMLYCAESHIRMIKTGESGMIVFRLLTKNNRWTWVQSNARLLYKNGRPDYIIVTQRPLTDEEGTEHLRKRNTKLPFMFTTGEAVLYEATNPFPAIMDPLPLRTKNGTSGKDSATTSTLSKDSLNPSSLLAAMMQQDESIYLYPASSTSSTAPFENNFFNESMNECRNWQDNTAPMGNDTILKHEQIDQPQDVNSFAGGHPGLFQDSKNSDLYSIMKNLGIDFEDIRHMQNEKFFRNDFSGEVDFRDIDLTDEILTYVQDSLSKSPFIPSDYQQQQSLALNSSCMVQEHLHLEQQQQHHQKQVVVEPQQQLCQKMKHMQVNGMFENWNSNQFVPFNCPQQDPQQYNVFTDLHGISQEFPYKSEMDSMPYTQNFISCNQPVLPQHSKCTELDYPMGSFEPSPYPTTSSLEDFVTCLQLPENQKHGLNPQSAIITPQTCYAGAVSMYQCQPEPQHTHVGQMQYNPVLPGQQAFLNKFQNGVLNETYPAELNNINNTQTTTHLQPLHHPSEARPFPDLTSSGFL
How it was run: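 AhR agonist activity is inferred from enhanced light output of a DRE-controlled firefly luciferase reporter in HepG2 cells, measured with ONE-Glo following 24 h treatment at 37C.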

[2] = qHTS assay to identify small molecule that activate the aryl hydrocarbon receptor (AhR) signaling pathway - cell viability counter screen (AID 743086); further: nearly all actives have a fitted effect of over 45% in size; further: potency means the concentration at half of the fitted maximal effect
How it was run: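 HepG2-AhR-luc (HG2L7.5c1) cells, 4000/well, treated 24 h at 37 C with compound; viability measured as CellTiter-Fluor fluorescence after 30 min in the same wells as the luciferase read.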

[3] = target: Peroxisome proliferator-activated receptor gamma (Homo sapiens) (UniProt P37231); assay: qHTS assay to identify small molecule agonists of the peroxisome proliferator-activated receptor gamma (PPARg) signaling pathway (AID 743094; active means well fitted activation curve with a large enough effect in the signal ratio in the repeat runs, not every such curve was filed as active; the % refers to the signal ratio)
Peroxisome proliferator-activated receptor gamma (Homo sapiens), sequence (P37231 whole entry, looked up): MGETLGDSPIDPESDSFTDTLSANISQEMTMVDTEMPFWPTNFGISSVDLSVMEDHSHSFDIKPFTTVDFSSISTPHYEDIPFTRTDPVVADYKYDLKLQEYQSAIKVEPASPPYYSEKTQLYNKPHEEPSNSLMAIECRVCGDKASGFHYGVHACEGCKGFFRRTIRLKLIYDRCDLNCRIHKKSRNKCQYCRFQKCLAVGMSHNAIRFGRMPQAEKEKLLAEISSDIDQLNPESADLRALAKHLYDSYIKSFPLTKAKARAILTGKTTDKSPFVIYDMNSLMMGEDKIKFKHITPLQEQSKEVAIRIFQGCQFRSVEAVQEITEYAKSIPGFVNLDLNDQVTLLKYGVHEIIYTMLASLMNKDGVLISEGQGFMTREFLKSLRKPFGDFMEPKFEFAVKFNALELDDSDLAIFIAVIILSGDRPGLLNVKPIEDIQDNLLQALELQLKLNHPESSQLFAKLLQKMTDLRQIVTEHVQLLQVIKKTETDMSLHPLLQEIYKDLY
How it was run: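 GeneBLAzer PPARg UAS-bla HEK293H cells carrying a stably integrated beta-lactamase reporter were pre-incubated 5 h at 37C, then exposed to compounds in DMSO for 17 h at 37C; LiveBLAzer B/G FRET substrate was added for 1 h at room temperature and fluorescence read.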

[4] = target: Peroxisome proliferator-activated receptor gamma (Homo sapiens) (UniProt P37231); assay: qHTS assay to identify small molecule antagonists of the peroxisome proliferator-activated receptor gamma (PPARg) signaling pathway (AID 743191; calls by dose curve; further: series mostly up to about 63 µM; nearly all actives have a fitted effect of over 30% in size)
How it was run: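 GeneBLAzer PPARg UAS-bla HEK293H cells, 5 h post-plating, exposed to compounds 17 h at 37C. LiveBLAzer B/G FRET substrate added for 1 h at room temperature; beta-lactamase reporter read by fluorescence intensity.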

[5] = qHTS assay to identify small molecule antagonists of the peroxisome proliferator-activated receptor gamma (PPARg) signaling pathway - cell viability counter screen (AID 743194); further: nearly all actives have a fitted effect of over 55% in size
How it was run: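 Cytotoxicity counter screen in PPARg-bla HEK293H cells, same wells as reporter assay. Compounds plus 50 nM rosiglitazone (final) for 17 h at 37 C, then viability read by CellTiter-Glo luminescence.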

[6] = qHTS assay for small molecule agonists of the antioxidant response element (ARE) signaling pathway - cell viability counter screen (AID 743203; calls by dose curve; further: nearly all actives have a fitted effect of over 55% in size)
How it was run: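 CellSensor ARE-bla HepG2 cells, 2,000 per well, rested 5 hrs at 37C/5% CO2, then exposed to compound in DMSO for 16 hrs; viability read as CellTiter-Glo luminescence after 30 min at room temperature, in the reporter wells.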

[7] = qHTS assay for small molecule activators of the heat shock response signaling pathway - cell viability counter screen (AID 743209); further: nearly all actives have a fitted effect of over 50% in size
How it was run: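 CellSensor HSE-bla HeLa cells, plated overnight at 37 C/5% CO2, were exposed to compounds in DMSO for 5 h at 37 C. Viability was then read in the same wells by CellTiter-Glo luminescence after 30 min at room temperature.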

[8] = qHTS assay for small molecule activators of the heat shock response signaling pathway (AID 743210; active means well fitted activation curve with a large enough effect in the signal ratio in the repeat runs, with a control signal flat, not every such curve was filed as active; the % refers to the signal ratio;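 further: HeLa cells with beta-lactamase reporter driven by heat shock elements; series mostly up to about 63 µM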)
How it was run: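 Quantitative high-throughput format using an engineered HeLa line in which heat shock response elements drive beta-lactamase; after 5 h with compound, cells received a B/G FRET substrate and fluorescence was read.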

[9] = qHTS assay to identify small molecule agonists of the peroxisome proliferator-activated receptor delta (PPARd) signaling pathway - cell viability counter screen (AID 743211); further: nearly all actives have a fitted effect of over 55% in size
How it was run: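 qHTS cell viability: PPARd-bla HEK293H; 17 h cpd, 37C; CellTiter-Glo, luminescence at 30 min RT.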

[10] = target: Peroxisome proliferator-activated receptor delta (Homo sapiens) (UniProt Q03181); assay: qHTS assay to identify small molecule antagonists of the peroxisome proliferator-activated receptor delta (PPARd) signaling pathway (AID 743215; active means well fitted inhibition curve with a large enough effect in the signal ratio in the repeat runs, not every such curve was filed as active; the % refers to the signal ratio; further: series mostly up to about 62 µM)
Peroxisome proliferator-activated receptor delta (Homo sapiens), sequence (Q03181 whole entry, looked up): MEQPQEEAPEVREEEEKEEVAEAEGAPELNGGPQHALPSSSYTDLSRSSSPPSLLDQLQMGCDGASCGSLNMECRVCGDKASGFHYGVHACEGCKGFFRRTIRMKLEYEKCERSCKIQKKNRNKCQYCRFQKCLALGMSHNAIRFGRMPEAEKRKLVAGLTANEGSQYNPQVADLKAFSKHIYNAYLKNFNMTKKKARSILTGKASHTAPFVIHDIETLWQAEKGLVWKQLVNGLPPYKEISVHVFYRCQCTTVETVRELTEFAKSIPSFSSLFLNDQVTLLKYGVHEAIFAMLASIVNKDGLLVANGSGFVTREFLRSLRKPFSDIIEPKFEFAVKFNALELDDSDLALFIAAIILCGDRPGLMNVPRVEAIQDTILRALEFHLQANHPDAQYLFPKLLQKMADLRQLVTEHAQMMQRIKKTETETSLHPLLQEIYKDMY
How it was run: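 PPARd UAS-bla HEK293H cells were pre-incubated 5 h at 37 C, then given test compounds in DMSO plus agonist L165041 (300 nM final). After 17 h at 37 C, beta-lactamase FRET substrate was added; fluorescence read after 2 h at room temperature.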

[11] = qHTS assay to identify small molecule agonists of the farnesoid-X-receptor (FXR) signaling pathway - cell viability counter screen (AID 743218); further: nearly all actives have a fitted effect of over 45% in size
How it was run: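 FXR-UAS-bla HEK 293T cells, plated 5 h at 37 C, were exposed to compounds for 16 h at 37 C. CellTiter-Glo was then added to the same wells as the bla readout; luminescence read after 30 min at room temperature.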

[12] = qHTS assay to identify small molecule antagonists of the farnesoid-X-receptor (FXR) signaling pathway - cell viability counter screen (AID 743221; active means well fitted cell-killing curve with a large enough effect in the repeat runs, not every such curve was filed as active; further: nearly all actives have a fitted effect of over 50% in size)
How it was run: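 After a 5 h settling period, FXR-bla HEK 293T cells receive compound and chenodeoxycholic acid (50 uM final) and incubate 16 h at 37 C; CellTiter-Glo luminescence, read after 30 min at room temperature, reports cell viability.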

[13] = target: Vitamin D3 receptor (Homo sapiens) (UniProt P11473); assay: qHTS assay to identify small molecule agonists of the vitamin D receptor (VDR) signaling pathway (AID 743222; calls by dose curve)
Vitamin D3 receptor (Homo sapiens), sequence (P11473 whole entry, looked up): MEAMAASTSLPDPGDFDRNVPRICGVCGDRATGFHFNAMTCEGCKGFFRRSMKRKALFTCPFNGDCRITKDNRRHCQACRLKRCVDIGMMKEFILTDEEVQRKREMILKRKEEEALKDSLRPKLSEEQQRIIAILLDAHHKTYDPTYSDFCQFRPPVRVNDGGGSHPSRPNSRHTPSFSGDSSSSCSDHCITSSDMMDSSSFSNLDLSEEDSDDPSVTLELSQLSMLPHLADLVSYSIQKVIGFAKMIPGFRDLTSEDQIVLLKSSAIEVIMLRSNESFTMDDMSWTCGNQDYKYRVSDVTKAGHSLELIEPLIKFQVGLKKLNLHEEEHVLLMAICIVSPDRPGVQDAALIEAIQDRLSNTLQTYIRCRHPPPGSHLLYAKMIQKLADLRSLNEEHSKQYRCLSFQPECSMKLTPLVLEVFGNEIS
How it was run: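 VDR-bla cells were plated 4 h at 37C/5% CO2, then exposed to compounds in DMSO for 16 h. After LiveBLAzer B/G FRET substrate addition and 2 h at room temperature, beta-lactamase reporter fluorescence was read.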

[14] = qHTS assay to identify small molecule agonists of the vitamin D receptor (VDR) signaling pathway - cell viability counter screen (AID 743224); further: series mostly up to about 63 µM; nearly all actives have a fitted effect of over 50% in size
How it was run: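 VDR-bla cells were preincubated 4 h at 37C/5% CO2, then exposed to compounds for 16 h. After the 2 h room-temperature bla FRET read, CellTiter-Glo was added to the same wells and luminescence read after 30 min.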

[15] = qHTS assay for small molecule agonists of the antioxidant response element (ARE) signaling pathway (AID 743202; active means well fitted activation curve with a large enough effect in the signal ratio in the repeat runs, not every such curve was filed as active; the % refers to the signal ratio)
How it was run: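 Agonist mode reporter screen: HepG2 cells with ARE-controlled beta-lactamase are incubated with test compounds for 16 h at 37 C, and beta-lactamase activity is measured as fluorescence of cleaved B/G FRET substrate.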

[16] = qHTS assay to identify small molecule antagonists of the peroxisome proliferator-activated receptor delta (PPARd) signaling pathway - cell viability counter screen (AID 743213); further: nearly all actives have a fitted effect of over 50% in size
How it was run: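 Agonist-stimulated (L165041, 300 nM final) HEK293H PPARd UAS-bla cells are exposed to compounds for 17 h at 37 C, and ATP-based luminescence (CellTiter-Glo) from the same wells reports cytotoxicity.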

[17] = target: Bile acid receptor (Homo sapiens) (UniProt Q96RI1); assay: qHTS assay to identify small molecule antagonists of the farnesoid-X-receptor (FXR) signaling pathway (AID 743217; active means well fitted inhibition curve with a large enough effect in the signal ratio in the repeat runs, not every such curve was filed as active; the % refers to the signal ratio)
Bile acid receptor (Homo sapiens), sequence (Q96RI1 whole entry, looked up): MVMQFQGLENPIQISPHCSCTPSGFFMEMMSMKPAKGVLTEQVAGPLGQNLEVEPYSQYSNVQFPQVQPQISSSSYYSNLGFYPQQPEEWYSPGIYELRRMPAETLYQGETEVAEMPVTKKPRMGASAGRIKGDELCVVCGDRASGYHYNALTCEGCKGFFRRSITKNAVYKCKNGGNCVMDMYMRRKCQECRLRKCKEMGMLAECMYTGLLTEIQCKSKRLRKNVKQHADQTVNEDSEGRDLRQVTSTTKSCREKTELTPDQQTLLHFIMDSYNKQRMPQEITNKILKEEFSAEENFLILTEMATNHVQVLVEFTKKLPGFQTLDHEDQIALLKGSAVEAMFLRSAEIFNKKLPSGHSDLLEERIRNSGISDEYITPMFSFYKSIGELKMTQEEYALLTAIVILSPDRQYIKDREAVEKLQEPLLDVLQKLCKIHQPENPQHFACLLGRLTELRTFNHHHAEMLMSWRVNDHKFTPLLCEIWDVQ
How it was run: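 FXR-UAS-bla HEK 293T cells pre-incubated 5 h at 37 °C, then exposed to compounds with chenodeoxycholic acid (50 uM final) for 16 h at 37 °C. Beta-lactamase reporter read by LiveBLAzer B/G FRET substrate fluorescence after 2 h at room temperature.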

[18] = target: Vitamin D3 receptor (Homo sapiens) (UniProt P11473); assay: qHTS assay to identify small molecule antagonists of the vitamin D receptor (VDR) signaling pathway (AID 743223; active means well fitted inhibition curve with a large enough effect in the signal ratio in the repeat runs, not every such curve was filed as active; the % refers to the signal ratio)
How it was run: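 Reporter line VDR-bla; stimulus 1alpha,25-(OH)2 vitamin D3, 3 nM final; compound co-addition, 16 h 37C/5% CO2; LiveBLAzer B/G substrate 2 h RT; fluorescence intensity.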

[19] = target: Peroxisome proliferator-activated receptor delta (Homo sapiens) (UniProt Q03181); assay: qHTS assay to identify small molecule agonists of the peroxisome proliferator-activated receptor delta (PPARd) signaling pathway (AID 743212; calls by dose curve)
How it was run: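 Quantitative high-throughput agonist screen in a HEK293H beta-lactamase reporter line under UAS control. Compounds in DMSO, at 37 C. Fluorescence read after 2 h with FRET substrate at room temperature.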

[20] = target: Bile acid receptor (Homo sapiens) (UniProt Q96RI1); assay: qHTS assay to identify small molecule agonists of the farnesoid-X-receptor (FXR) signaling pathway (AID 743220; active means well fitted activation curve with a large enough effect in the signal ratio in the repeat runs, not every such curve was filed as active; the % refers to the signal ratio)
How it was run: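 Beta-lactamase reporter under UAS control in GeneBLAzer FXR HEK 293T cells (5000/well) measured with LiveBLAzer FRET substrate after 2 h at room temperature. Compound exposure lasted 16 h at 37C.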

Row | SMILES | Potency [1] | Potency [2] | outcome [3] | Potency [4] | Potency [5] | Potency [6] | Potency [7] | Potency [8] | Potency [9] | Potency [10] | Potency [11] | Potency [12] | outcome [13] | Potency [14] | Potency [15] | Potency [16] | outcome [17] | outcome [18] | outcome [19] | Potency [20]
1 | CCCCC[C@H](O)/C=C/[C@H]1[C@H](O)CC(=O)[C@@H]1C/C=C\CCCC(=O)O | inactive | inactive | inactive | inactive | inactive | inactive | inactive | inactive | inactive | inactive | inactive | inactive | inactive | inactive |  |  |  |  |  | 
2 | CNC1CCCN(c2c(F)cc3c(=O)c(C(=O)O)cn(C4CC4)c3c2OC)C1 (stereo not drawn) | inactive | inactive | inactive | inactive | inactive | inactive |  | inactive | inactive |  | inactive | inactive | inactive | inactive | inactive | inactive | inactive | inactive |  | 
3 | O=C(Oc1ccccc1)c1ccc2ccccc2c1O | inactive | inactive | inactive | inactive |  | inactive | inactive | inactive | inactive | inactive | inactive |  | inactive |  | inactive | inactive |  | inactive | inactive | 
4 | CC1CCCC(=O)C1=O (stereo not drawn) | inactive | inactive | inactive | inactive | inactive | inactive |  | inactive | inactive | inactive | inactive | inactive | inactive | inactive | inactive |  |  | inactive | inactive | 
5 | CCN(Cc1cccc(S(=O)(=O)O)c1)c1ccc(C(=C2C=CC(=[N+](CC)Cc3cccc(S(=O)(=O)O)c3)C=C2)c2ccc(O)cc2S(=O)(=O)[O-])cc1 | inactive | 16.6 µM (active) | inactive | inactive | inactive |  |  | inactive |  | inactive |  |  | inactive |  | inactive |  | inactive | inactive | inactive | inactive
6 | NC(=O)CCCCC(N)=O | inactive | inactive | inactive | inactive | inactive | inactive | inactive | inactive | inactive | inactive | inactive | inactive | inactive | inactive |  | inactive |  | inactive | inactive | 
7 | O=S(=O)(Cl)c1c(Cl)cccc1Cl | inactive | inactive | inactive | inactive | inactive | inactive |  | inactive | inactive | inactive | inactive | inactive |  | inactive | inactive | inactive |  |  | inactive | 
8 | Cc1ccc(N(CC2=NCCN2)c2cccc(O)c2)cc1 | inactive | inactive | inactive | inactive | inactive | inactive | inactive | inactive |  | inactive | inactive | inactive | inactive | inactive |  | inactive |  | inactive | inactive | 
9 | O=C(c1ccccc1)C1CCC1 | inactive | inactive | inactive | inactive | inactive | inactive |  |  | inactive |  | inactive |  | inactive | inactive | inactive | inactive |  | inactive | inactive | 
10 | CNc1c2c(nn1C)CCCC2 | inactive | inactive | inactive | inactive | inactive |  |  | inactive | inactive |  | inactive | inactive |  | inactive | inactive | inactive |  |  |  | 
11 | CC1=CC[C@@]23C[C@@H]1C(C)(C)[C@@H]2CC[C@H]3C | inactive | inactive | inactive | inactive |  | inactive | inactive | inactive |  |  | inactive | inactive |  | inactive | inactive | inactive |  |  |  | 
12 | C/C(C=O)=C\c1ccccc1 | inactive | inactive | inactive | inactive | inactive | inactive |  | inactive |  | inactive | inactive |  | inactive | inactive |  | inactive |  | inactive | inactive | 
13 | Cc1ccc(N(CCO)CCO)cc1 | inactive | inactive | inactive | inactive | inactive | inactive | inactive | inactive | inactive | inactive | inactive | inactive | inactive | inactive |  | inactive | inactive |  | inactive | inactive
14 | CC(C)COC(=O)COc1cc(Cl)c(Cl)cc1Cl | inactive | inactive | inactive | inactive | inactive | inactive | inactive | inactive | inactive | inactive | inactive | inactive |  | inactive |  | inactive |  |  | inactive | 
15 | CC(C)COC(=O)c1ccc(O)cc1 | inactive | inactive | inactive | inactive | inactive | inactive | inactive | inactive | inactive | inactive | inactive |  | inactive | inactive |  | inactive | inactive | inactive | inactive | inactive
16 | O=C(O)CO | inactive | inactive | inactive | inactive | inactive | inactive | inactive | inactive | inactive | inactive | inactive | inactive | inactive | inactive |  | inactive |  |  | inactive | 
17 | CN1C(CSCC(F)(F)F)Nc2cc(Cl)c(S(N)(=O)=O)cc2S1(=O)=O (stereo not drawn) | inactive | inactive | inactive | inactive | inactive | inactive | inactive | inactive | inactive |  | inactive | inactive | inactive | inactive |  | inactive |  | inactive | inactive | 
18 | CC1C(C)(C)C2=C(C(=O)CCC2)C1(C)C (stereo not drawn) | inactive | inactive | inactive | inactive | inactive | inactive | inactive | inactive | inactive | inactive | inactive | inactive | inactive | inactive |  | inactive |  | inactive | inactive | 
19 | O=C1OC[C@H](Cc2cccc(O)c2)[C@H]1Cc1cccc(O)c1 | inactive | inactive | inactive | inactive |  | inactive | inactive | inactive | inactive | inactive | inactive |  | inactive |  | inactive | inactive |  |  | inactive | 
